Data reported in the supplement of paper PMC11732987, “Enantioselective OTUD7B fragment discovery through chemoproteomics screening and high-throughput optimisation” (Communications Chemistry, 2025).

Legend:
Experiment in all cases: log2 ratio of Biotin-Ahx-Ub-VS probe labelling (fragment/DMSO); higher = less target engagement (more negative = stronger competition), active = hit call of the paper (q ≤ 0.05, log2 ratio ≤ -1)
Conditions in all cases: compound concentration: 200 uM; treatment time: 3 h
OTUD6B = target: T1, OTUD6B (UniProt Q8N6M0)
T1 sequence (whole entry): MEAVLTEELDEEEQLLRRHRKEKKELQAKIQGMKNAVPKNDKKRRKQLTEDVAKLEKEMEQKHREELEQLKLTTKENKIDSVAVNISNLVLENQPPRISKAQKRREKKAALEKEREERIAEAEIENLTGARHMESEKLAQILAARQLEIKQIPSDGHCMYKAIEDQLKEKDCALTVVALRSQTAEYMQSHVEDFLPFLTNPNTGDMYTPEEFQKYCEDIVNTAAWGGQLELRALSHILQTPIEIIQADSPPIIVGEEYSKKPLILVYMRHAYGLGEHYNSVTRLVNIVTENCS
In short: (§1)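 HEK293T lysate, 495 µg per sample in Tris/CHAPS/IGEPAL buffer with protease inhibitors, was treated in triplicate with fragment at 200 µM or vehicle for 3 h and then with Biotin-Ahx-Ub-VS at 0.5 µM final for 1 h. Labelled DUBs were NeutrAvidin-enriched, digested with LysC and trypsin, and run by diaPASEF LC-MS/MS. Spectronaut label-free quantities were global-median-normalised, and values are average log2 fragment/vehicle ratios by unpaired t-test on proteins with ≥2 unique peptides.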

OTUD7B = target: T2, OTUD7B (UniProt Q6GQQ9)
T2 sequence (whole entry): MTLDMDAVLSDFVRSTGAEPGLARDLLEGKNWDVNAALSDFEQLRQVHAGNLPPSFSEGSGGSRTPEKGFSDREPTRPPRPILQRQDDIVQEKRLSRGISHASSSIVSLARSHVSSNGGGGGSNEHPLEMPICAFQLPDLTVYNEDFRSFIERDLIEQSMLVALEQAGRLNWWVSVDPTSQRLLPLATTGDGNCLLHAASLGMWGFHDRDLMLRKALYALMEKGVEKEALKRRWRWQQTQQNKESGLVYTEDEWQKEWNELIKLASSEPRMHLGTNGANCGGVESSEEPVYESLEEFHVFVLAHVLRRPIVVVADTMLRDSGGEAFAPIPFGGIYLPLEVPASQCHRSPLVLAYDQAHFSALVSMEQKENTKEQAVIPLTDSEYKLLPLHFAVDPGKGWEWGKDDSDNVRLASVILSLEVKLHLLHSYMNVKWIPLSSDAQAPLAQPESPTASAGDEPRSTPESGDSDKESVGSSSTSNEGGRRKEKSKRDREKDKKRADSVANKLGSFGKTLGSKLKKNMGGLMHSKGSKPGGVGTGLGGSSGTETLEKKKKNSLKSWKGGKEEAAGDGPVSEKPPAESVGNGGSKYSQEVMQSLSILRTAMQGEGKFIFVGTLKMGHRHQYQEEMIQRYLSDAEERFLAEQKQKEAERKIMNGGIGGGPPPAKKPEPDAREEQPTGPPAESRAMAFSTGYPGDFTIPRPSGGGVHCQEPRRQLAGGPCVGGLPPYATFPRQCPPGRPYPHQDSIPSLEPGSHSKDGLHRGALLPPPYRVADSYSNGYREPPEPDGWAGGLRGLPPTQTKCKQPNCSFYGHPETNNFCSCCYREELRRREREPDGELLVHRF
In short: as §1

PRPF8 = PRPF8 (UniProt Q6P2Q9)
In short: as §1

PSMD7 = target: T3, PSMD7 (UniProt P51665)
T3 sequence (whole entry): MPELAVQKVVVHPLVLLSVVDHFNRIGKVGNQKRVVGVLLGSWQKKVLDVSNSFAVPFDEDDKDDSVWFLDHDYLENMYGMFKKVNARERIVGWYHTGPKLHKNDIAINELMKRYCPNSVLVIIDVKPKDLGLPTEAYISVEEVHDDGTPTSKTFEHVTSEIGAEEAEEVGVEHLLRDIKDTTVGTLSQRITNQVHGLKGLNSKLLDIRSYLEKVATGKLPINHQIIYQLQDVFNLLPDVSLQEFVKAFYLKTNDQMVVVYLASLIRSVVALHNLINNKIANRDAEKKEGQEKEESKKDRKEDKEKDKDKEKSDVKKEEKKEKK
In short: as §1

UCHL1 = UCHL1 (UniProt P09936)
Chain of UCHL1 (P09936 whole entry, looked up): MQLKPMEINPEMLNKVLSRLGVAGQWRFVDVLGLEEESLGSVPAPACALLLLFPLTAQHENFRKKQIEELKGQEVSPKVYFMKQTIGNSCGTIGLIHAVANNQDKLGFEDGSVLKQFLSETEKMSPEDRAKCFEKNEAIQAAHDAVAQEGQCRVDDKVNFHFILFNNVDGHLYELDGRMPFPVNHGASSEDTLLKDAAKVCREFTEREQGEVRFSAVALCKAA
In short: as §1

UCHL3 = target: T4, UCHL3 (UniProt P15374)
T4 sequence (whole entry): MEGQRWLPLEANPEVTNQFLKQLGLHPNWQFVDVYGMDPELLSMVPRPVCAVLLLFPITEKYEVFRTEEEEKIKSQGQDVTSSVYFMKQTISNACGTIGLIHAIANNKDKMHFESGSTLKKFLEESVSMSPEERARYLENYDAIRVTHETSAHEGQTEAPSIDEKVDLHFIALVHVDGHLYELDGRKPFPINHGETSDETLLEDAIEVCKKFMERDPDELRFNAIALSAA
In short: as §1

UCHL5 = target: T5, UCHL5 (UniProt Q9Y5K5)
T5 sequence (whole entry): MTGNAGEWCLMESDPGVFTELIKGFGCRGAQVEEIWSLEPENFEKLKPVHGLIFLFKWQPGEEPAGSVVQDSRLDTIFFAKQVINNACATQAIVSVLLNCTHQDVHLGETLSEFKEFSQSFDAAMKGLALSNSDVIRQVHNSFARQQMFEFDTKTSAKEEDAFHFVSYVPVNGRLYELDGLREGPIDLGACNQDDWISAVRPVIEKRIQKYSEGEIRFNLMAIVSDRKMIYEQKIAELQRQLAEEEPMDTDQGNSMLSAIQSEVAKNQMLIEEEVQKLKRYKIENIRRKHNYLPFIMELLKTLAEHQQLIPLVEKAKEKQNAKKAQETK
In short: as §1

USP10 = USP10 (UniProt Q14694)
Chain of USP10 (Q14694 whole entry): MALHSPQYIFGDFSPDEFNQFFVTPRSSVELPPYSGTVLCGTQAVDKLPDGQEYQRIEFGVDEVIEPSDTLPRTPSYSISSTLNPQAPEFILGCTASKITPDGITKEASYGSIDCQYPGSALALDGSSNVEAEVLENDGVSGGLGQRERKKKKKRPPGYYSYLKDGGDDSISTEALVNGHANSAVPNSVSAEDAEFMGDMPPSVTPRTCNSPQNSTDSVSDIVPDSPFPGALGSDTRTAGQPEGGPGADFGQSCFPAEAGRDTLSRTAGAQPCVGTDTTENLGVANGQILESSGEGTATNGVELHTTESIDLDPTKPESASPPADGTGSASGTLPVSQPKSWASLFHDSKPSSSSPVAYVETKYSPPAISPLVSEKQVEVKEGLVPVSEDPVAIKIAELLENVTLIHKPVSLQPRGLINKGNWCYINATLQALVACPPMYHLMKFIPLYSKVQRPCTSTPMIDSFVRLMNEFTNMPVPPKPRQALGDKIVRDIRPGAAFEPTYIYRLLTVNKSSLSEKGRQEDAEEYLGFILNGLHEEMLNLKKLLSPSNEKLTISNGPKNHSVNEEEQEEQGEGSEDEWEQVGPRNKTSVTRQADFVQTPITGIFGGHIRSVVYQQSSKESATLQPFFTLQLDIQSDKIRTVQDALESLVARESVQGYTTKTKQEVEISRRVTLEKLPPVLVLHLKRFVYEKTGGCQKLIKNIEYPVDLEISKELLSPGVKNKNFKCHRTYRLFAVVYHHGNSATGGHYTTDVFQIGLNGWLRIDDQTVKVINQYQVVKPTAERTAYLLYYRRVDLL
In short: as §1

USP15 = target: T6, USP15 (UniProt Q9Y4E8)
T6 sequence (whole entry): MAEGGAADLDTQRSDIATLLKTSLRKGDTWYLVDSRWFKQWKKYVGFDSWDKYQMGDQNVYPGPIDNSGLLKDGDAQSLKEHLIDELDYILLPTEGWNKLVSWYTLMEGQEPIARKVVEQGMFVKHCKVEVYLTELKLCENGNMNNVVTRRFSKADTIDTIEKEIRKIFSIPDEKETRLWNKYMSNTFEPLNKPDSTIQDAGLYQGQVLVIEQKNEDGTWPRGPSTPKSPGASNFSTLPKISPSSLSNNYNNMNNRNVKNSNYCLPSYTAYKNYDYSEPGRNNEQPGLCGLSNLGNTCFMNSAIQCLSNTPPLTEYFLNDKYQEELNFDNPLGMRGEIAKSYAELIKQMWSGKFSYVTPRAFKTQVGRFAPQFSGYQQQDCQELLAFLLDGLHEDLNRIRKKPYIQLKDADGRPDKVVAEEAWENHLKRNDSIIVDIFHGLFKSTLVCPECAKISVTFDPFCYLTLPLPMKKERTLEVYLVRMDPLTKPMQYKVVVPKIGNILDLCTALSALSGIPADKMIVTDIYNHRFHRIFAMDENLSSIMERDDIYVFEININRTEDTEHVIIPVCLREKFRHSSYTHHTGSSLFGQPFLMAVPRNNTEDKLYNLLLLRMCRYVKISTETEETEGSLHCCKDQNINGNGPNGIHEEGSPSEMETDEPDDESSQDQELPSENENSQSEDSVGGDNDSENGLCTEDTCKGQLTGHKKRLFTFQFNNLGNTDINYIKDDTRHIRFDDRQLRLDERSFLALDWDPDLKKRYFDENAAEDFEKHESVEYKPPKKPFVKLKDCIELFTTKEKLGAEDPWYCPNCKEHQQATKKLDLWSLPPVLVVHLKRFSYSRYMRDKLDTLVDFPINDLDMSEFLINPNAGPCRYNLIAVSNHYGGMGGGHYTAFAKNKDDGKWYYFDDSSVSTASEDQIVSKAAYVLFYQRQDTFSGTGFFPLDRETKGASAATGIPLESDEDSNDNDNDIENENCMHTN
In short: as §1

USP16 = USP16 (UniProt Q9Y5T5)
Chain of USP16 (Q9Y5T5 whole entry, looked up): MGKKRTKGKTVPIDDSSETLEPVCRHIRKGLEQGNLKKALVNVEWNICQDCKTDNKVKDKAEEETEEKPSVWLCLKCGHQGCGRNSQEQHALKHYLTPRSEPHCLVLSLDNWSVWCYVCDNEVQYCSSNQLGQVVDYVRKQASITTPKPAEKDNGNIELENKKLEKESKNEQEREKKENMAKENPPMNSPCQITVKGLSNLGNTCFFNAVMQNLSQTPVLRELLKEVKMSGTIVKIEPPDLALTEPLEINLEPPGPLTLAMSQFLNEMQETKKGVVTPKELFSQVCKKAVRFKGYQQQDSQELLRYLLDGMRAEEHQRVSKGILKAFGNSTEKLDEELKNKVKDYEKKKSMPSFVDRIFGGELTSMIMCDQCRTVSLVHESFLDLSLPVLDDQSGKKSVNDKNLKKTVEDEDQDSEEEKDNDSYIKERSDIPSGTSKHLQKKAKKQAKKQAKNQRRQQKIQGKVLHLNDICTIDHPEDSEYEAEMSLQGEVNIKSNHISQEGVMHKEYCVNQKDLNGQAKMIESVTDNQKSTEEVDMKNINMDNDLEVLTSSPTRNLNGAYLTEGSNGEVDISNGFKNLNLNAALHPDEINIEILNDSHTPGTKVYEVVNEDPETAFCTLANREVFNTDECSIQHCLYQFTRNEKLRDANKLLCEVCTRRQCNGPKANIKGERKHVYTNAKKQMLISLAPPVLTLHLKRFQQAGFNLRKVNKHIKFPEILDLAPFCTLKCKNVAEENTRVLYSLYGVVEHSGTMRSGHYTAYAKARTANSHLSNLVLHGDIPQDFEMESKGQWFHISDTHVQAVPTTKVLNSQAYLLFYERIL
In short: as §1

Measured: log2 ratio of Biotin-Ahx-Ub-VS probe labelling

O=C(CCl)Nc1ccc2c(c1)OC(F)(F)O2
active: UCHL1 -1.06
inactive: OTUD6B -0.167 | OTUD7B -0.873 | PRPF8 0.00481 | PSMD7 -0.159 | UCHL3 0.0771 | UCHL5 -0.471 | USP10 -0.126 | USP15 -0.192 | USP16 0.132
